Where “and” joins values, the source holds several entries; their conditions need not be identical. Equal entries are not always repeated. Records with an inconclusive call do not appear. A call without a number means that no potency is given here. Some compounds were tested as several samples or in several runs, with calls that do not always agree. Calls of active or inactive are those of the source. The call rests on the fitted dose curve; in most records, active means well fitted cell-killing curve with a large enough effect in the repeat runs; inconclusive means weak or mixed curves; inactive means no such curve, though single readings can be large or run the other way.
Potency means the concentration at half of the fitted maximal effect.

The nature of the assay: qHTS assay to identify small molecule antagonists of the peroxisome proliferator-activated receptor delta (PPARd) signaling pathway - cell viability counter screen (AID 743213). Further: nearly all actives have a fitted effect of over 50% in size. The conditions noted are these: PPARd-bla HEK293H viability, CellTiter-Glo luminescence, 17 h; series mostly up to 62 µM. From the text:
U.S. Tox21 Program National Center for Advancing Translational Sciences [NCATS] NIH Chemical Genomics Center [NCGC] U.S. Environmental Protection Agency [EPA] National Institutes of Environmental Health Sciences [NIEHS] National Toxicology Program [NTP] U.S. Food and Drug Administration [FDA] Tox21 Assay Overview: The peroxisome proliferator-activated receptors (PPARs) are lipid-activated transcription factors of the nuclear receptor superfamily with three distinct subtypes namely PPAR alpha, PPAR delta (PPARd) and PPAR gamma. All these subtypes heterodimerizes with Retinoid X receptor (RXR) and have different physiological functions. […] To identify the compounds that inhibit PPAR-delta signaling, GeneBLAzer PPAR delta UAS-bla HEK293H cell line (Invitrogen, Carlsbad, CA, USA) containing a beta-lactamase reporter gene under the control of an Upstream Activator Sequence (UAS) was used to screen the Tox21 compound library. The cytotoxicity of the Tox21 compound library against the PPARd-bla cell line was tested in parallel by measuring the cell viability using CellTiter-Glo assay (Promega, Madison, WI) in the same wells.
Tox21 Assay Protocol Summary: PPARd-bla cells were dispensed at 3000 cells/5uL/well in 1536-well black wall/clear bottom plates using a Multidrop Combi (Thermo Fisher Scientific, Waltham, MA) dispenser. After the assay plates were incubated at 37 C and 5% CO2 for 5 h, 23 nL of compounds dissolved in DMSO, positive controls or DMSO only was transferred to the assay plate by a Pintool station (Kalypsys, San Diego, CA), followed by addition of 1ul L165041 (300 nM, final concentration in the wells). The assay plates were incubated at 37 C for 17 h, and then 1 uL of LiveBLAzerTM B/G FRET substrate was added using a Bioraptr Flying Reagent Dispenser (FRD) workstation (Beckman Coulter, Indianapolis, IN, USA). The assay plates were incubated at room temperature for 2 h and fluorescence intensity was measured by an Envision plate reader (PerkinElmer, Shelton, CT). For cell viability readout that measures cytotoxicity, 3 ul/well of CellTiter-Glo reagent was added into the assay plates using a Bioraptr FRD. After 30 min incubation at room temperature, the luminescence intensity in the plates was measured using a ViewLux plate reader (PerkinElmer).
In general terms: In qHTS, concentration-response curves come from the screen itself.
In the case of `CC(C)(C)C(=O)C(Cl)Cl`, the Potency entry was “inactive”.
The result for `Cc1cccc2sc3nncn3c12` reads “inactive”.
The result for `CS(=O)(=O)c1ccc(C(=O)C2C(=O)CCCC2=O)c(Cl)c1COCC(F)(F)F` reads “inactive”; that for `CCOC(=O)C(Cl)Cc1cc(-n2nc(C)n(C(F)F)c2=O)c(F)cc1Cl` (stereo not given), “inactive”.
The result for `CC(Cc1ccccc1)NCCCCl` (stereo not given) reads “inactive”; that for `O=c1[nH]c2ccccc2n1C1CCNCC1`, “inactive”.
On to `CON(C)C(=O)Nc1ccc(Br)cc1`, for which the Potency entry is “inactive”.
For `C=CC(=O)OCCN(C)C` the value was “inactive”; for `CC(C)[N+](C)(CCC(C(N)=O)(c1ccccc1)c1ccccc1)C(C)C`, “inactive”; for `CCCCCCCCSC(=O)Oc1cc(Cl)nnc1-c1ccccc1`, “inactive”.
Consider `CCOC(=O)N(C)N=O`, for which the Potency result is “inactive”.
For `CCOc1cc(OP(=S)(OC)OC)nc(CC)n1` the value was “inactive”; for `CC#Cc1cc(C)nc(Nc2ccccc2)n1`, “inactive”; for `CCC(C(N)=O)N1CCCC1=O` (stereo not given), “inactive”.
The result for `ClCC1CO1` (stereo not given) reads “inactive”.
On to `CC1N=C(N)OC1c1ccccc1` (stereo not given), for which the Potency result is “inactive”.
For `O=C1CC(=O)NC(=O)N1` the value was “inactive”.
For `ClC1=C(Cl)C2(Cl)C(CBr)CC1(Cl)C2(Cl)Cl` (stereo not given) the value was “inactive”; for `CCC(CC)(CNC(=O)CCCO)c1cccc(OC)c1`, “inactive”.
`Cc1ccc(-c2nc3ccc(C)cn3c2CC(=O)N(C)C)cc1`: the Potency result was “inactive”.
Consider `CC(C)(C)NC[C@H](O)c1ccc(O)cc1Cl`, for which the Potency result was “inactive”.
For `CCNc1nc(Cl)nc(NC(C)(C)C)n1` the value was “inactive”; for `C=C(Cl)CCl`, “inactive”.
The result for `CNC(=O)Oc1cc(C)c(N(C)C)c(C)c1` reads “inactive”; that for `COC(=O)[C@@H](N)CCCN/C(N)=N/[N+](=O)[O-]`, “inactive”.
As to `OP(O)c1ccccc1`, the Potency entry is “inactive”.
The result for `NC(=O)OCCCc1ccccc1` reads “inactive”; that for `CC(C)N(Cc1ccccc1)C(=O)C(C)(C)C`, “inactive”.
For `CCCCCCCCBr` the value was “inactive”; for `COC1=CC(=O)O[C@@H](/C=C/c2ccccc2)C1`, “inactive”; for `O=C1C2CC=CCC2C(=O)N1SC(Cl)(Cl)Cl` (stereo not given), “inactive and 12.1 µM (active)”.
Consider `c1cncc([C@@H]2CCCCN2)c1`, for which the Potency result was “inactive”.
On to `Oc1ccc2c3c1O[C@H]1[C@@H](O)C=C[C@H]4[C@@H](C2)NCC[C@@]341`, for which the Potency entry is “inactive”.
On to `COc1cccc(C=O)c1`, for which the Potency result was “inactive”.
For `N#CN` the value was “inactive”; for `N#CN=C1SCCN1Cc1ccc(Cl)nc1`, “inactive”; for `CCCCCCC(=O)CCCCCC/C=C/C[C@@H](O)[C@H](O)[C@@](N)(CO)C(=O)O`, “inactive”.
`O=C(O)C(F)(F)C(F)(F)C(F)(F)C(F)(F)C(F)(F)C(F)(F)F`: the Potency entry was “inactive”.
The result for `O=[N+]([O-])CCO` reads “inactive”; that for `O=C(NC(O)C(Cl)(Cl)Cl)NC(O)C(Cl)(Cl)Cl` (stereo not given), “inactive”.
